These results are taken from the supplement of paper PMC6992640.

One assay has as its system HCI01 (cells of a triple-negative basal-like breast cancer xenograft). The experiment in a line: cell viability of combination (% of vehicle); higher = less cytotoxic. Particulars: 1 µM; 72 h; partner dose: 10 nM. On the procedure: (§1)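 PDX cells were treated for 72 h with each drug at 1 µM plus carfilzomib (10 nM; 100 nM for WHIM2). Luciferase viability is expressed as percent of vehicle.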
In another assay the test system is UCD52 (cells of a triple-negative basal-like breast cancer xenograft). The assay is described as above. Particulars: 1 µM; 72 h; partner dose: 10 nM. On the procedure: as §1

As for `CCc1oc2ccccc2c1C(=O)c1cc(Br)c(O)c(Br)c1` [Benzbromarone] + CC(C)C[C@H](NC(=O)[C@H](CCc1ccccc1)NC(=O)CN1CCOCC1)C(=O)N[C@@H](Cc1ccccc1)C(=O)N[C@@H](CC(C)C)C(=O)[C@@]1(C)CO1 [Carfilzomib], the “cell viability of combination” value was found to be 84.6 in the assay on HCI01 and 63.1 in the assay on UCD52.

Turning to `CC1=CC(=O)c2ccccc2C1=O` [Menadione] + CC(C)C[C@H](NC(=O)[C@H](CCc1ccccc1)NC(=O)CN1CCOCC1)C(=O)N[C@@H](Cc1ccccc1)C(=O)N[C@@H](CC(C)C)C(=O)[C@@]1(C)CO1 [Carfilzomib], the entries for the “cell viability of combination” value with HCI01 and in the assay on UCD52 were 78.2 and 62, respectively.

On to `COc1cc(Nc2ncc(F)c(Nc3ccc4c(n3)N(COP(=O)(O)O)C(=O)C(C)(C)O4)n2)cc(OC)c1OC` [Fostamatinib (R788)] + CC(C)C[C@H](NC(=O)[C@H](CCc1ccccc1)NC(=O)CN1CCOCC1)C(=O)N[C@@H](Cc1ccccc1)C(=O)N[C@@H](CC(C)C)C(=O)[C@@]1(C)CO1 [Carfilzomib], for which the “cell viability of combination” value came to 119 in the assay on HCI01 and 64.9 in the assay on UCD52.

On to `N.N.O=C([O-])C1(C(=O)[O-])CCC1.[Pt+2]` [Carboplatin] + CC(C)C[C@H](NC(=O)[C@H](CCc1ccccc1)NC(=O)CN1CCOCC1)C(=O)N[C@@H](Cc1ccccc1)C(=O)N[C@@H](CC(C)C)C(=O)[C@@]1(C)CO1 [Carfilzomib], for which the figures for the “cell viability of combination” value in the assay with HCI01 and in the assay on UCD52 were 81.2 and 70.6, respectively.

`CO[C@H]1C[C@@H]2CC[C@@H](C)[C@@](O)(O2)C(=O)C(=O)N2CCCC[C@H]2C(=O)O[C@H]([C@H](C)C[C@@H]2CC[C@@H](O)[C@H](OC)C2)CC(=O)[C@H](C)/C=C(\C)[C@@H](O)[C@@H](OC)C(=O)[C@H](C)C[C@H](C)/C=C/C=C/C=C/1C` [Rapamycin (Sirolimus)] + CC(C)C[C@H](NC(=O)[C@H](CCc1ccccc1)NC(=O)CN1CCOCC1)C(=O)N[C@@H](Cc1ccccc1)C(=O)N[C@@H](CC(C)C)C(=O)[C@@]1(C)CO1 [Carfilzomib]: the “cell viability of combination” value in the assay on HCI01 came out at 68.3; with UCD52, 49.1.

As for `CCOC(=O)C1=C(COCCN)NC(C)=C(C(=O)OC)C1c1ccccc1Cl.O=S(=O)(O)c1ccccc1` (stereo unspecified) [Amlodipine Besylate] + CC(C)C[C@H](NC(=O)[C@H](CCc1ccccc1)NC(=O)CN1CCOCC1)C(=O)N[C@@H](Cc1ccccc1)C(=O)N[C@@H](CC(C)C)C(=O)[C@@]1(C)CO1 [Carfilzomib], the “cell viability of combination” value turned out to be 97.1 in the assay on HCI01 and 64.8 in the assay with UCD52.

With `CS(=O)(=O)O.Cc1c(O)cccc1C(=O)NC(CSc1ccccc1)C(O)CN1CC2CCCCC2CC1C(=O)NC(C)(C)C` (stereo unspecified) [Nelfinavir Mesylate] + CC(C)C[C@H](NC(=O)[C@H](CCc1ccccc1)NC(=O)CN1CCOCC1)C(=O)N[C@@H](Cc1ccccc1)C(=O)N[C@@H](CC(C)C)C(=O)[C@@]1(C)CO1 [Carfilzomib], the “cell viability of combination” value is 80.3 with HCI01 and 57.2 with UCD52.

For `O=C(O)c1cc(O)c(O)c(O)c1` [Gallic acid] + CC(C)C[C@H](NC(=O)[C@H](CCc1ccccc1)NC(=O)CN1CCOCC1)C(=O)N[C@@H](Cc1ccccc1)C(=O)N[C@@H](CC(C)C)C(=O)[C@@]1(C)CO1 [Carfilzomib], the “cell viability of combination” value in the assay on HCI01 turned out to be 74.5; in the assay with UCD52 it was 60.9.

Take `CCN(CC)CCNC(=O)c1c(C)[nH]c(C=C2C(=O)Nc3ccc(F)cc32)c1C` [Sunitinib] + CC(C)C[C@H](NC(=O)[C@H](CCc1ccccc1)NC(=O)CN1CCOCC1)C(=O)N[C@@H](Cc1ccccc1)C(=O)N[C@@H](CC(C)C)C(=O)[C@@]1(C)CO1 [Carfilzomib]: the “cell viability of combination” value is 66 in the assay on HCI01 and 59.3 in the assay with UCD52.

Regarding `COc1cc2nccc(Oc3ccc(NC(=O)C4(C(=O)Nc5ccc(F)cc5)CC4)cc3)c2cc1OC.O=C(O)CC(O)C(=O)O` [Cabozantinib malate (XL184)] + CC(C)C[C@H](NC(=O)[C@H](CCc1ccccc1)NC(=O)CN1CCOCC1)C(=O)N[C@@H](Cc1ccccc1)C(=O)N[C@@H](CC(C)C)C(=O)[C@@]1(C)CO1 [Carfilzomib], the results for the “cell viability of combination” value with HCI01 and with UCD52 were 77 and 57.2, respectively.

On to `CC(O)C(=O)O.CC(O)C(=O)O.CN1CCN(c2ccc3c(c2)NC(=C2C(=O)N=c4cccc(F)c4=C2N)N3)CC1` [Dovitinib Dilactic acid] + CC(C)C[C@H](NC(=O)[C@H](CCc1ccccc1)NC(=O)CN1CCOCC1)C(=O)N[C@@H](Cc1ccccc1)C(=O)N[C@@H](CC(C)C)C(=O)[C@@]1(C)CO1 [Carfilzomib], for which the “cell viability of combination” value with HCI01 was 71.2; in the assay with UCD52, 88.8.

As to `CN1CCN(CCCN2c3ccccc3Sc3ccc(C(F)(F)F)cc32)CC1.Cl.Cl` [Trifluoperazine 2HCl] + CC(C)C[C@H](NC(=O)[C@H](CCc1ccccc1)NC(=O)CN1CCOCC1)C(=O)N[C@@H](Cc1ccccc1)C(=O)N[C@@H](CC(C)C)C(=O)[C@@]1(C)CO1 [Carfilzomib], the “cell viability of combination” value in the assay with HCI01 is 76.2; in the assay with UCD52, 59.5.

As to `CO[C@H]1/C=C/O[C@@]2(C)Oc3c(C)c(O)c4c(O)c(c(/C=N/N5CCN(C6CCCC6)CC5)c(O)c4c3C2=O)NC(=O)/C(C)=C\C=C\[C@H](C)[C@H](O)[C@@H](C)[C@@H](O)[C@@H](C)[C@H](OC(C)=O)[C@@H]1C` [Rifapentine] + CC(C)C[C@H](NC(=O)[C@H](CCc1ccccc1)NC(=O)CN1CCOCC1)C(=O)N[C@@H](Cc1ccccc1)C(=O)N[C@@H](CC(C)C)C(=O)[C@@]1(C)CO1 [Carfilzomib], the “cell viability of combination” value in the assay on HCI01 was found to be 78.8; in the assay on UCD52 it was 58.6.

`Nc1c(CC(=O)[O-])cccc1C(=O)c1ccccc1.O.[Na+]` [Amfenac Sodium Monohydrate] + CC(C)C[C@H](NC(=O)[C@H](CCc1ccccc1)NC(=O)CN1CCOCC1)C(=O)N[C@@H](Cc1ccccc1)C(=O)N[C@@H](CC(C)C)C(=O)[C@@]1(C)CO1 [Carfilzomib]: the results for the “cell viability of combination” value in the assay with HCI01 and in the assay with UCD52 were 76.5 and 66.3, respectively.

As for `Cn1cnc2c(F)c(Nc3ccc(Br)cc3F)c(C(=O)NOCCO)cc21` + CC(C)C[C@H](NC(=O)[C@H](CCc1ccccc1)NC(=O)CN1CCOCC1)C(=O)N[C@@H](Cc1ccccc1)C(=O)N[C@@H](CC(C)C)C(=O)[C@@]1(C)CO1 [Carfilzomib], the “cell viability of combination” value in the assay on HCI01 came out at 67.1; in the assay with UCD52, 50.1.

Turning to `CNC(=O)c1cc(Oc2ccc(NC(=O)Nc3ccc(Cl)c(C(F)(F)F)c3)cc2)ccn1.Cc1ccc(S(=O)(=O)O)cc1` [Sorafenib Tosylate] + CC(C)C[C@H](NC(=O)[C@H](CCc1ccccc1)NC(=O)CN1CCOCC1)C(=O)N[C@@H](Cc1ccccc1)C(=O)N[C@@H](CC(C)C)C(=O)[C@@]1(C)CO1 [Carfilzomib], the “cell viability of combination” value with HCI01 was determined as 70.3; with UCD52 it was 52.6.

On to `CC(C)C1=CC(=C2NNC(=O)N2c2ccc3c(ccn3C)c2)C(=O)C=C1O` [Ganetespib (STA-9090)] + CC(C)C[C@H](NC(=O)[C@H](CCc1ccccc1)NC(=O)CN1CCOCC1)C(=O)N[C@@H](Cc1ccccc1)C(=O)N[C@@H](CC(C)C)C(=O)[C@@]1(C)CO1 [Carfilzomib], for which the entries for the “cell viability of combination” value in the assay on HCI01 and in the assay with UCD52 were 66.1 and 58.6, respectively.

As to `C=C1C(=CC=C2CCCC3(C)C2CCC3C(C)C=CC(C)C(C)C)CC(O)CC1O` (stereo unspecified) [Doxercalciferol] + CC(C)C[C@H](NC(=O)[C@H](CCc1ccccc1)NC(=O)CN1CCOCC1)C(=O)N[C@@H](Cc1ccccc1)C(=O)N[C@@H](CC(C)C)C(=O)[C@@]1(C)CO1 [Carfilzomib], the “cell viability of combination” value in the assay on HCI01 is 67; in the assay with UCD52, 44.

On to `Cl.Clc1ccccc1CN1CCc2sccc2C1` [Ticlopidine HCl] + CC(C)C[C@H](NC(=O)[C@H](CCc1ccccc1)NC(=O)CN1CCOCC1)C(=O)N[C@@H](Cc1ccccc1)C(=O)N[C@@H](CC(C)C)C(=O)[C@@]1(C)CO1 [Carfilzomib], for which the results for the “cell viability of combination” value with HCI01 and in the assay with UCD52 were 78.4 and 58.7, respectively.

Regarding `Cl.O.O=C1Cc2cc(CCN3CCN(c4nsc5ccccc45)CC3)c(Cl)cc2N1` [Ziprasidone hydrochloride monohydrate] + CC(C)C[C@H](NC(=O)[C@H](CCc1ccccc1)NC(=O)CN1CCOCC1)C(=O)N[C@@H](Cc1ccccc1)C(=O)N[C@@H](CC(C)C)C(=O)[C@@]1(C)CO1 [Carfilzomib], the “cell viability of combination” value is 79.6 with HCI01 and 64.2 in the assay with UCD52.

Regarding `O=C(NC1CCN(CCCCC2(C(=O)NCC(F)(F)F)c3ccccc3-c3ccccc32)CC1)c1ccccc1-c1ccc(C(F)(F)F)cc1` [Lomitapide] + CC(C)C[C@H](NC(=O)[C@H](CCc1ccccc1)NC(=O)CN1CCOCC1)C(=O)N[C@@H](Cc1ccccc1)C(=O)N[C@@H](CC(C)C)C(=O)[C@@]1(C)CO1 [Carfilzomib], the “cell viability of combination” value is 84.9 in the assay on HCI01 and 38.9 with UCD52.

Consider `Cc1ccc(-n2[nH]c(C)c(NN=C3C=CC=C(c4cccc(C(=O)O)c4)C3=O)c2=O)cc1C` [Eltrombopag] + CC(C)C[C@H](NC(=O)[C@H](CCc1ccccc1)NC(=O)CN1CCOCC1)C(=O)N[C@@H](Cc1ccccc1)C(=O)N[C@@H](CC(C)C)C(=O)[C@@]1(C)CO1 [Carfilzomib], for which the “cell viability of combination” value is 74.8 in the assay with HCI01 and 58.8 in the assay with UCD52.

`COc1cccc2c1C(=O)c1c(O)c3c(c(O)c1C2=O)C[C@@](O)(C(C)=O)C[C@@H]3O[C@H]1C[C@H](N)[C@H](O)[C@H](C)O1.Cl` [Daunorubicin HCl] + CC(C)C[C@H](NC(=O)[C@H](CCc1ccccc1)NC(=O)CN1CCOCC1)C(=O)N[C@@H](Cc1ccccc1)C(=O)N[C@@H](CC(C)C)C(=O)[C@@]1(C)CO1 [Carfilzomib]: the figures for the “cell viability of combination” value in the assay with HCI01 and with UCD52 were 79.9 and 17.1, respectively.
